Common to all, as to conditions: mRNA level, 48 h; actives raise or lower the signal
Read-out in experiment [1]: Cytochrome P450 4A22 (Homo sapiens) (UniProt Q5TCH4)
Put plainly: LTEA_HepaRG_CYP4A22: Life Technologies and Expression Analysis (LTEA) Assay for Cytochrome P450 4A22 (CYP4A22) using HepaRG (AID 2283495). In outline: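 Gene expression measured by qRT-PCR against three housekeeping genes (ACTB, GAPDH, POLR2A), with gain or loss fitted relative to 0.5% DMSO vehicle. HepaRG cultures received 48 h chemical treatment, top concentration 100 uM, half-log steps, duplicate wells.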

Read-out in experiment [2]: Cytochrome P450 7A1 (Homo sapiens) (UniProt P22680)
As to the kind of experiment: LTEA_HepaRG_CYP7A1: Life Technologies and Expression Analysis (LTEA) Assay for Cytochrome P450 7A1 (CYP7A1) using HepaRG (AID 2283496). In outline:
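HepaRG, 48 h exposure, 8-pt half-log series from 100 uM, 0.5% DMSO vehicle, duplicates. Readout: TaqMan qRT-PCR mRNA vs three housekeeping genes; bidirectional curve fit against DMSO baseline.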

Read-out in experiment [3]: Glutathione S-Transferase (GSTA2), GSTA2 (gene 2939)
As to the kind of experiment: LTEA_HepaRG_GSTA2: Life Technologies and Expression Analysis (LTEA) Assay for Glutathione S-Transferase (GSTA2) using HepaRG (AID 2283497). The method, boiled down: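 qRT-PCR readout of GSTA2 transcript, normalized to three housekeeping genes, fitted bidirectionally against 0.5% DMSO baseline. Differentiated HepaRG cells received compound for 48 h at 8 concentrations (top 100 uM, half-log steps).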

Read-out in experiment [4]: Glutamate-cysteine ligase catalytic (GCLC), GCLC (gene 2729)
Put plainly: LTEA_HepaRG_GCLC: Life Technologies and Expression Analysis (LTEA) Assay for Glutamate-cysteine ligase catalytic (GCLC) using HepaRG (AID 2283498). In outline:
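HepaRG, 48 h exposure, 8-pt half-log series from 100 uM, 0.5% DMSO vehicle; TaqMan qRT-PCR for GCLC mRNA, housekeeping-normalized; bidirectional curve fit vs DMSO baseline.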

Read-out in experiment [5]: Glutamate-cysteine ligase regulatory (GCLM), GCLM (gene 2730)
As to the kind of experiment: LTEA_HepaRG_GCLM: Life Technologies and Expression Analysis (LTEA) Assay for Glutamate-cysteine ligase regulatory (GCLM) using HepaRG (AID 2283500). The method, boiled down: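 Endpoint is GCLM transcript level by qRT-PCR, normalized to three housekeeping genes, after 48 h chemical exposure of human HepaRG cells (0.5% DMSO vehicle, top 100 uM, half-log dilutions). Fitting was bidirectional relative to DMSO.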

Read-out in experiment [6]: Glutathione S-transferase M3 (GSTM3), GSTM3 (gene 2947)
As to the kind of experiment: LTEA_HepaRG_GSTM3: Life Technologies and Expression Analysis (LTEA) Assay for Glutathione S-transferase M3 (GSTM3) using HepaRG (AID 2283501). In outline: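 GSTM3 transcript levels came from Fluidigm TaqMan qRT-PCR normalized to three housekeeping genes, fitted in both directions against DMSO. HepaRG cultures received chemicals for 48 h in serum-free induction medium (0.5% DMSO), 8 half-log concentrations up to 100 uM, duplicate.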

Read-out in experiment [7]: Heat shock 70 kDa protein 1 (HSPA1A), gene 3303
As to the kind of experiment: LTEA_HepaRG_HSPA1A: Life Technologies and Expression Analysis (LTEA) Assay for Heat shock 70 kDa protein 1 (HSPA1A) using HepaRG (AID 2283502). The method, boiled down:
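Cells were plated and cultured for 48 h, then switched to serum-free induction medium. Chemicals were added at eight half-log concentrations up to 100 uM for 48 h. RNA was then isolated and HSPA1A measured by qRT-PCR with bidirectional curve fitting against DMSO.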

Read-out in experiment [8]: Hypoxia-inducible factor 1-alpha (Homo sapiens) (UniProt Q16665)
Put plainly: LTEA_HepaRG_HIF1A: Life Technologies and Expression Analysis (LTEA) Assay for Hypoxia-inducible factor 1 (HIF1A) Trancription factor using HepaRG (AID 2283503). The method, boiled down: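 HIF1A transcript level read by qRT-PCR (ACTB, GAPDH, POLR2A normalization) after 48 h chemical exposure of HepaRG cultures. Eight half-log concentrations, top 100 uM, 0.5% DMSO vehicle, duplicates; bidirectional curve fit against DMSO baseline.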

Read-out in experiment [9]: 3-Hydroxy-3-Methylglutaryl-CoA Synthase 2 (HMGCS2), HMGCS2 (gene 3158)
As to the kind of experiment: LTEA_HepaRG_HMGCS2: Life Technologies and Expression Analysis (LTEA) Assay for 3-Hydroxy-3-Methylglutaryl-CoA Synthase 2 (HMGCS2) using HepaRG (AID 2283504). In outline:
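Readout is HMGCS2 transcript by qRT-PCR, housekeeping-normalised (ACTB/GAPDH/POLR2A) and fitted bidirectionally against 0.5% DMSO. Differentiated HepaRG cells received chemicals 48 h, duplicate wells, eight half-log concentrations topping at 100 uM.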

Read-out in experiment [10]: HGF (gene 3082)
Put plainly: LTEA_HepaRG_HGF: Life Technologies and Expression Analysis (LTEA) Assay for Hepatocyte Growth Facto (HGF) using HepaRG (AID 2283505). In outline: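 HGF transcript was quantified by TaqMan qRT-PCR against three housekeeping genes after 48 h treatment of HepaRG cells. Exposure ran in duplicate over eight half-log steps topping at 100 uM in 0.5% DMSO vehicle.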

Read-out in experiment [11]: Insulin Like Growth Factor 1 (IGF1), IGF1 (gene 3479)
Put plainly: LTEA_HepaRG_IGF1: Life Technologies and Expression Analysis (LTEA) Assay for Insulin Like Growth Factor 1 (IGF1) using HepaRG (AID 2283506). The method, boiled down:
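Cells are thawed, plated and cultured 48 h, then exposed in duplicate to chemical (highest 100 uM, half-log steps, 0.5% DMSO) for another 48 h. Total RNA is analysed by Fluidigm qRT-PCR for IGF1 expression relative to vehicle.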

Read-out in experiment [12]: Intercellular Adhesion Molecule 1 (ICAM1), ICAM1 (gene 3383)
As to the kind of experiment: LTEA_HepaRG_ICAM1: Life Technologies and Expression Analysis (LTEA) Assay for Intercellular Adhesion Molecule 1 (ICAM1) using HepaRG (AID 2283507). In outline: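 ICAM1 transcript levels measured by qRT-PCR, normalized to three housekeeping genes (ACTB, GAPDH, POLR2A), after 48 h chemical exposure of HepaRG cells. Duplicate eight-point half-log series from 100 uM in 0.5% DMSO; gain or loss fitted against vehicle.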

Read-out in experiment [13]: Insulin-like growth factor-binding protein 1 (IGFBP1), IGFBP1 (gene 3484)
Put plainly: LTEA_HepaRG_IGFBP1: Life Technologies and Expression Analysis (LTEA) Assay for Insulin-like growth factor-binding protein 1 (IGFBP1) using HepaRG (AID 2283508). In outline:
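Read-out is qRT-PCR transcript level normalized to three housekeeping genes, fitted in both directions against 0.5% DMSO. Differentiated HepaRG cells received eight half-log concentrations (top 100 uM) in duplicate for 48 h in serum-free induction medium.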

Read-out in experiment [14]: Interleukin 6 (IL6), IL6 (gene 3569)
Put plainly: LTEA_HepaRG_IL6: Life Technologies and Expression Analysis (LTEA) Assay for Interleukin 6 (IL6) using HepaRG (AID 2283509). In outline:
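qRT-PCR read-out of IL6 transcript, normalized to three housekeeping genes, after 48 h chemical exposure of HepaRG cells; 8-point half-log series, top 100 uM, 0.5% DMSO vehicle. Bidirectional curve fitting against DMSO baseline.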

Read-out in experiment [15]: Interleukin 6 Receptor (IL6R), IL6R (gene 3570)
As to the kind of experiment: LTEA_HepaRG_IL6R: Life Technologies and Expression Analysis (LTEA) Assay for Interleukin 6 Receptor (IL6R) using HepaRG (AID 2283510).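 On AC50: differentiated human HepaRG liver cells in serum-free induction medium.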 In outline:
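Cells were thawed, plated and cultured 48 h, then medium was changed to serum-free induction medium. Chemicals were added in duplicate (100 uM top, half-log steps, 0.5% DMSO) for 48 h. Lysates were analyzed by qRT-PCR for IL6R expression.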

Read-out in experiment [16]: Potassium channel subfamily K member 1 (KCNK1), KCNK1 (gene 3775)
As to the kind of experiment: LTEA_HepaRG_KCNK1: Life Technologies and Expression Analysis (LTEA) Assay for Potassium channel subfamily K member 1 (KCNK1) using HepaRG (AID 2283511). In outline: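 HepaRG, 48 h exposure, 8-pt half-log series top 100 uM, 0.5% DMSO vehicle, duplicates. Readout: KCNK1 transcript by qRT-PCR (Fluidigm array), housekeeping-normalized; bidirectional curve fit relative to DMSO baseline.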

Read-out in experiment [17]: Keratin 19 (KRT19), KRT19 (gene 3880)
Put plainly: LTEA_HepaRG_KRT19: Life Technologies and Expression Analysis (LTEA) Assay for Keratin 19 (KRT19) using HepaRG (AID 2283512). In outline:
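KRT19 transcript measured by TaqMan qRT-PCR, referenced to three housekeeping genes, after HepaRG cells received test chemicals for 48 h. Eight half-log concentrations, top 100 uM, 0.5% DMSO vehicle; increases and decreases both fitted.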

Read-out in experiment [18]: Lipase C (LIPC), LIPC (gene 3990)
Put plainly: LTEA_HepaRG_LIPC: Life Technologies and Expression Analysis (LTEA) Assay for Lipase C (LIPC) using HepaRG (AID 2283514). The method, boiled down: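 HepaRG, 48 h exposure, 8-pt half-log series from 100 uM in 0.5% DMSO, duplicates. Readout: LIPC mRNA by Fluidigm qRT-PCR, housekeeping-normalized (ACTB/GAPDH/POLR2A). Gain or loss fitted bidirectionally against DMSO baseline.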

Read-out in experiment [19]: JUN Transcription Factor, JUN (gene 3725)
As to the kind of experiment: LTEA_HepaRG_JUN: Life Technologies and Expression Analysis (LTEA) Assay for JUN Transcription Factor using HepaRG (AID 2283513). In outline: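 Read-out is JUN transcript level by TaqMan qRT-PCR, normalized to ACTB, GAPDH and POLR2A, after 48 h chemical treatment of HepaRG cells. Concentration-response spanned eight half-log points up to 100 uM in 0.5% DMSO.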

Read-out in experiment [20]: growth arrest and DNA damage 45 (GADD45G), GADD45G (gene 10912)
As to the kind of experiment: LTEA_HepaRG_GADD45G: Life Technologies and Expression Analysis (LTEA) Assay for growth arrest and DNA damage 45 (GADD45G) using HepaRG (AID 2283499). In outline: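 GADD45G transcript level by qRT-PCR (housekeeping-normalized: ACTB, GAPDH, POLR2A) after 48 h chemical treatment of a single HepaRG lot in serum-free induction medium; eight-point half-log series up to 100 uM in 0.5% DMSO, duplicates, up- or down-regulation scored.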

Each structure is given as a SMILES string. The source made the active and inactive calls. How the source made its calls: active means hit-call score of the fitted dose curve at least 0.9, where 1 is the maximum; inactive means score below 0.9.

Chain of Hypoxia-inducible factor 1-alpha (Homo sapiens) (Q16665 whole entry, looked up): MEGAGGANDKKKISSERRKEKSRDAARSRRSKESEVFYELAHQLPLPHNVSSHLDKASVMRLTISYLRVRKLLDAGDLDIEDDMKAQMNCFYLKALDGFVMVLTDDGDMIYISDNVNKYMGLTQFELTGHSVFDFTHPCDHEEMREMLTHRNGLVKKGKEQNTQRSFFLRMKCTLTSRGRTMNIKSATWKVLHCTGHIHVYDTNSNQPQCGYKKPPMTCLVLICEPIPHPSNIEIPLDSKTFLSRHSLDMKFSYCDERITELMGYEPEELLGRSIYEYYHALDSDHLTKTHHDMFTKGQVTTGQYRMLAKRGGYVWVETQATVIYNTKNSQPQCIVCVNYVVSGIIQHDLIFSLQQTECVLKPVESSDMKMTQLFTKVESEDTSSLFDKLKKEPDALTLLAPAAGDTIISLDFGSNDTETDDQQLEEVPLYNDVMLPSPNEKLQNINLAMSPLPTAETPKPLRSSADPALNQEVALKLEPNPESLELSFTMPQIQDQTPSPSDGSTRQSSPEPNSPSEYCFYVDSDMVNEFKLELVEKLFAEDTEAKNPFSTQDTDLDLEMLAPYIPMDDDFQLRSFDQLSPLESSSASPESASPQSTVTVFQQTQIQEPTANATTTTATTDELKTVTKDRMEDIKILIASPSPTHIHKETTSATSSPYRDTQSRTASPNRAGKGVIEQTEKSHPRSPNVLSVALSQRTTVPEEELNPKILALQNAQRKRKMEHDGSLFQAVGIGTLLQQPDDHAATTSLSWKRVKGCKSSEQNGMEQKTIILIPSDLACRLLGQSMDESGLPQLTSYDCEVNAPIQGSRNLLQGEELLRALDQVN

As for `CC#C[C@]1(O)CC[C@H]2[C@@H]3CCC4=CC(=O)CCC4=C3[C@@H](c3ccc(N(C)C)cc3)C[C@@]21C`, the concentration at half-maximal activity (AC50) in experiment [1] was 24.2 µM (active); in experiment [2] it was 43.6 µM (active); in [3], 71.5 µM (active); in experiment [4] it was 28.4 µM (active); in experiment [5] it was 31.6 µM (active); in experiment [8], 85.5 µM (active). Further, the AC50 in experiment [9] was 75.9 µM (active); in [10], 85.2 µM (active); in [11] it was 68.4 µM (active); in [12], 26 µM (active); in experiment [13], 23.6 µM (active); in experiment [14], 37.4 µM (active). Further, the results for the AC50 in experiment [15], in experiment [16] and in experiment [18] were 12.9 µM (active), 69 µM (active) and 67.2 µM (active), respectively. In addition, the outcome in experiment [6], in experiment [7] and in experiment [17] was inactive.
In the case of `NC(=O)N(O)[C@@H]1C=C[C@H](Oc2cccc(Oc3ccc(F)cc3)c2)C1`, the AC50 in experiment [1] is 25.6 µM (active); in [2], 74.2 µM (active); in experiment [3], 51 µM (active); in experiment [5], 50 µM (active); in [7], 82.6 µM (active); in experiment [8], 78.7 µM (active). In addition, the concentration at half-maximal activity (AC50) is 40.6 µM (active) in [9]; 37.9 µM (active) in experiment [11]; 37.3 µM (active) in [12]; 71.8 µM (active) in experiment [13]; 38.6 µM (active) in [14]; 35.5 µM (active) in experiment [16]. For the same compound, the AC50 is 76.6 µM (active) in experiment [19] and 36.4 µM (active) in experiment [18]. In addition, the compound was classed as inactive in experiment [4], in experiment [6], in [10] and in experiment [15].
With `CCCCOCCO`, the outcome in experiment [1], in [2], in [3], in experiment [4], in [5] and in experiment [6] was inactive. The outcome in experiment [7], in [8], in experiment [9], in [10], in experiment [11] and in experiment [12] was inactive. Further, the outcome in [13], in experiment [14], in experiment [15], in experiment [16], in experiment [19] and in [18] was inactive.
With `O=C(O)Cc1cc(I)c(Oc2cc(I)c(O)c(I)c2)c(I)c1`, the half-maximal activity concentration (AC50) in [1] was 54.5 µM (active); in experiment [2] it was 48.2 µM (active); in experiment [3], 56.7 µM (active); in [4] it was 57.9 µM (active); in experiment [20], 7.52 µM (active); in experiment [6], 33.5 µM (active). Moreover, the concentration at half-maximal activity (AC50) is 54 µM (active) in experiment [7]; 21.5 µM (active) in experiment [8]; 49.5 µM (active) in [9]; 52.7 µM (active) in experiment [10]; 54.8 µM (active) in experiment [12]; 55.7 µM (active) in [13]. For the same compound, the AC50 is 54 µM (active) in [14], 55 µM (active) in experiment [15], 53.9 µM (active) in [16] and 52.2 µM (active) in [18]. Also, the compound was classed as inactive in [5] and in [11].

The term AC50 denotes the concentration giving half of the maximal activity seen.
